Screens: PubChem BioAssay, National Center for Advancing Translational Sciences (NCATS)
This is a sample that favours compounds with a hit; in the whole collection about 18% have one here.
VP16 counter: VP16 counterscreen qHTS for inhibitors of ROR gamma transcriptional activity | Drosophila S2 Gal4-VP16 UAS-luciferase, luminescence, 20 h | Potency, µM (titrated, usually from 53.6 µM), without a hit: at the top dose activity, negative = inhibition, hits mostly inhibitors | actives 3.5% (n = 310,000);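 also: Gal4-VP16 expression switched on by copper sulfate through the metallothionein promoter; potency is read from the fitted curve at half-maximal effect; nearly all actives have a fitted effect of over 50% in size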
IL1B secr inh: qHTS for Inhibitors of Inflammasome Signaling: IL-1-beta AlphaLISA Primary Screen; THP-1 LPS/ATP IL-1B secretion, AlphaLISA, 16 h; hits give low values; activity change, % at 57.5 µM; actives 4.7% (n = 360,000); AID 743279, 2014; in the data active = activity change below about -50%; inconclusive = mostly about -30% to -49%
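THP-1 cells pretreated 1 hr with compounds (up to 57.5 uM final), then stimulated with LPS (250 ng/mL final) plus ATP (1.25 mM final); secreted IL-1B measured by AlphaLISA after 16 hr, decreased signal indicating inhibition.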
LDHA block: qHTS assay for inhibitors of human lactate dehydrogenase; L-lactate dehydrogenase A chain (Homo sapiens), P00338; purified LDHA, NADH/diaphorase-resazurin fluorescence; hits give low values; activity change, % (values are at about 110 or 230 µM); actives 0.15% (n = 480,000); in the data active = activity change below about -30%; inconclusive = mostly about -25% to -30%;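 also: plate controls were DMSO wells for no effect and wells without enzyme for full effect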
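Human LDH5 at 2 nM final in Tris HCl pH 7.4 with 0.06 mM NADH and 0.2 mM pyruvate, reacted 5 minutes at room temperature. Remaining NADH coupled via diaphorase/resazurin; resorufin fluorescence read at 0 and 20 minutes, normalized to enzyme-free and DMSO wells.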
RORgamma inh: qHTS for inhibitors of ROR gamma transcriptional activity. Nuclear receptor ROR-gamma (Mus musculus), P51450. Potency, µM (series often up to 53.6 µM), without a hit: at the highest dose activity change, negative = inhibition, hits mostly inhibitors. actives 5.4% (n = 310,000). Drosophila S2 Gal4-RORgamma UAS-luciferase reporter, 20 h; also: potency is read from the fitted curve at half-maximal effect; nearly all actives have a fitted effect of over 60% in size
Target sequence (P51450 whole entry, looked up, the tested form may be a part): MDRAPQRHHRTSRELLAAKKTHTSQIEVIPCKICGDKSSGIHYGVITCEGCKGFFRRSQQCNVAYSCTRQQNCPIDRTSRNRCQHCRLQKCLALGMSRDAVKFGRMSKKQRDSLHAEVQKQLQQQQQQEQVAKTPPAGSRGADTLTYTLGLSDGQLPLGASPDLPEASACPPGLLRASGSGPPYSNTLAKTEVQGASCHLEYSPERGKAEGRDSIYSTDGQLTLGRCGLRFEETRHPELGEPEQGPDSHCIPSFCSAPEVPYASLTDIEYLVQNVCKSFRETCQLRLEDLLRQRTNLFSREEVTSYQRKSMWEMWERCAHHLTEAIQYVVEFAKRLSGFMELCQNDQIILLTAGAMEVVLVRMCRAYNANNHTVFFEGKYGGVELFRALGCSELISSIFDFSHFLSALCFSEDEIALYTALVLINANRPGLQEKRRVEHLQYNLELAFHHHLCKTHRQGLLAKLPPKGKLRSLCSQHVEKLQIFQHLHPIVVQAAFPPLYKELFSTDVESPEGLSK
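Using a luciferase readout, inhibitors were identified by reduced reporter activity in Drosophila cells coexpressing a copper-inducible Gal4–ROR gamma fusion and UAS-driven Photinus luciferase, incubated 20 hr after 700 uM copper sulfate.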
DT40 TDP1 no CPT: qHTS for Inhibitors of human tyrosyl-DNA phosphodiesterase 1 (TDP1): qHTS in cells in absence of CPT. DT40 Tdp1-/- hTDP1 cells, no CPT, ATP luminescence, 48 h. Potency, µM (series often up to 46.2 µM), for inactives: at the top dose activity change, negative = growth inhibition, most hits filed as inhibitors. actives 15% (n = 420,000). AID 686978, 2013; also: potency is read from the fitted curve at half-maximal effect; nearly all actives have a fitted effect of over 55% in size
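Luminescent ATP content (CellTiter-Glo) served as the growth readout. Knockout chicken DT40 cells expressing human TDP1 were exposed to compounds without camptothecin for a minimum 48 hr at 37 °C.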
TDP1 cell CPT: qHTS for Inhibitors of human tyrosyl-DNA phosphodiesterase 1 (TDP1): qHTS in cells in presence of CPT; chicken DT40 Tdp1-/-;hTDP1 cells + 20 nM CPT, ATP luminescence, 48 h; Potency, µM (titrated, usually from 46.2 µM), inactives show at the top dose activity change, negative = growth inhibition, actives largely listed as inhibitors; actives 12% (n = 420,000); also: potency is read from the fitted curve at half-maximal effect; nearly all actives have a fitted effect of over 55% in size
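Cell growth measured by CellTiter-Glo luminescence after a minimum 48 h, 37 C compound exposure with 20 nM CPT in Tdp1-knockout DT40 cells stably expressing hTDP1, seeded 400/well; qHTS titration format.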
An asterisk follows results filed as active; ? = inconclusive; / = not tested or not shown. Unless noted, calls follow the shape of the dose curve; as a rule, active = well fitted curve in the direction sought with a large enough effect; inconclusive = small, poorly fitted or top-dose-only effect, or another doubt; inactive = no such curve, though single readings can be large; an effect the other way counts as inactive or inconclusive. Unless noted, % is scaled to controls: 0 for no effect and ±100 for the full control effect.

SMILES | VP16 counter | IL1B secr inh | LDHA block | RORgamma inh | DT40 TDP1 no CPT | TDP1 cell CPT
CC1(C)CC2CC(C)(CN2S(=O)(=O)c2ccc(C(=O)Nc3cccc(S(=O)(=O)N4CCOCC4)c3)cc2)C1 (stereo unspecified) | 0.5µM* | -21 | -4 | ? | 5.8µM* | 4.1µM*
O=C(COC(=O)c1cccnc1Nc1cccc(C(F)(F)F)c1)NCc1ccco1 | / | / | -7 | / | / | /
CCCCN1CC(O)=C(c2nc(-c3ccc(Cl)cc3)cs2)C1=N | 4% | 19 | -6 | 23% | -17% | -13%
C=CCNC(=S)NN=C1CCCCCCC1 | 4.5µM* | 13 | -6 | 0.35µM* | 26µM* | 16µM*
CN(C(=O)c1ccc2c(c1)N(Cc1ccccc1F)C(=O)c1ccccc1S2)C1CCCCC1 | / | / | 1 | / | 23µM* | ?
CCN(CC)S(=O)(=O)c1ccc(=O)n(Cc2ncc(-c3ccccc3)o2)c1 | / | / | -6 | / | / | /
O=C(CC1SC(=Nc2cccc3ccccc23)N(Cc2ccccn2)C1=O)Nc1ccccc1Br (stereo unspecified) | -11% | -4 | 3 | -14% | 2.3µM* | 4.6µM*
COc1ccc(Cl)cc1NC(=O)Cn1c(=O)oc2cc(S(=O)(=O)N3CCCCCC3)ccc21 | / | / | -9 | / | 16µM* | ?
CC1(C)N=C(SCC(=O)Nc2ccc(Cl)cc2)C(c2ccccc2)=N1 | -14% | -87* | 0 | -5% | ? | ?
COc1ccc2c(COC(=O)c3cccc(S(=O)(=O)NCC(C)C)c3)cc(=O)oc2c1 | 2% | 20 | -5 | 23% | ? | ?
CC1CCN(c2nn3c(=O)c(C(=O)NCCc4ccccc4)cnc3s2)CC1 | / | / | -1 | / | ? | 9.2µM*
Cc1ccc(-c2nc3c(Cl)cc(Cl)cc3c(=O)n2O)cc1 | ? | 40 | 3 | ? | 18µM* | ?
O=C(NCCCN1CCc2ccccc2C1)Nc1ccc(Cl)cc1 | 15% | -55* | -5 | 25% | -27% | 16µM*
CCN(c1ccccc1)S(=O)(=O)c1ccc(C(=O)NCCc2ccc(S(N)(=O)=O)cc2)cc1 | 12% | 18 | -2 | 6% | ? | 23µM*
O=C(/C=C/c1cccc([N+](=O)[O-])c1)Nc1ccc(NC(=O)c2cccs2)cc1 | 1% | 8 | -6 | -23% | 3% | 5%
O=C(NC(=S)N1CCN(c2nc(-c3ccccc3)cs2)CC1)c1cccnc1 | 0.0079µM* | 0 | -4 | 0.11µM* | ? | ?
COC(=O)C1=NN(c2ccc(OC)cc2)C2C(=O)N(c3ccccc3OC)C(=O)C12 (stereo unspecified) | -10% | -8 | -2 | -14% | 0% | 12%
CCOC(=O)C1CCCN(Cc2nc(N)nc(Nc3ccccc3)n2)C1 (stereo unspecified) | -14% | 5 | -1 | -23% | 18µM* | ?
Cc1cc(=O)oc2cc(OC(C)C(=O)NCc3cccnc3)c(Cl)cc12 (stereo unspecified) | / | / | 12 | / | / | /
CCN(C(=O)c1nn(C)c(=O)c2ccccc12)C(C)c1ccc(F)cc1 (stereo unspecified) | / | / | -4 | / | / | /
O=c1oc(-c2ccccc2Cl)nc2ccsc12 | 4% | 48 | -3 | ? | 15µM* | ?
CCOc1ccc(OCCN2CCCCC2)cc1 | -3% | 0 | -14 | -11% | -15% | -26%
